The text below walks through data of PubChem BioAssay AID893 (National Center for Advancing Translational Sciences (NCATS), 2007).

Out of some 75,000 compounds screened, about 5,700 (7.6%) were called active. Entries that show only a call come without a potency. Inconclusive results (about 7%) are left out. Calls come from the whole dose curve; as a rule, active = well fitted inhibition curve with a large enough effect; inconclusive = small, poorly fitted or top-dose-only effect; inactive = no such curve, though single readings can be large or run the other way. Many of the other results were omitted from the sample, so actives are more common in it than they were.
Potency is the fitted concentration of half-maximal effect.

The assay has as its target 3-hydroxyacyl-CoA dehydrogenase type-2 (Homo sapiens) (UniProt Q99714). Kind of assay: qHTS Assay for Inhibitors of HSD17B4, hydroxysteroid (17-beta) dehydrogenase 4.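 Note: the protocol describes HADH2 (HSD17B10) and not the HSD17B4 of the title; nearly all actives have a fitted effect of over 70% in size.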 As to conditions: recombinant HSD17B10, NADH fluorescence kinetic; series mostly up to 57.1 µM. An outline of the steps: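 20 nM HADH2, pH 9.0 Tris/Tween; cpd preinc 15 min RT; start w/ 1 mM NAD+ + 90 uM b-hydroxybutyryl-CoA; kinetic fluor ex360/em450 q30s x 4 min; delta last-first.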
For orientation: In qHTS, concentration-response curves come from the screen itself.
In the case of `Cc1cc2nc3c(=O)[nH]c(=O)nc-3n(C[C@H](O)[C@H](O)[C@H](O)CO)c2cc1C`, the Potency was 15.8 µM (active).
Still for that read-out and setting: to `CCCC(NS(=O)(=O)c1ccc(OC)cc1)C(=O)O` (stereo not drawn) belongs “inactive”.
Still for that read-out and setting: next, `Cc1ccc(C(=O)OCC(=O)NCc2ccc3c(c2)OCO3)s1`: “inactive”.
For `Cc1ccc(Nc2cc(=O)n(C3CCCCC3)c(=O)[nH]2)cc1C`, the Potency result is “inactive”.
Still for that read-out and setting: next, `Cc1nc2cnc(N3CCN(C)CC3)nc2n(C[C@H]2CCCO2)c1=O`: 31.6 µM (active); `COCCNCCOCCOc1cccc(OC)c1`: “inactive”; `CCC1CCCCN1CCNS(=O)(=O)c1ccc2c(c1)CCN2C(C)=O` (stereo not drawn): “inactive”.
The same measure, in the same setting: next, `Cn1c(=O)n(C)c2cc(C(=O)Nc3ccc4c(c3)OCO4)ccc21`: “inactive”; `Cc1ccc(NC(=O)c2cccc(N(C)C)c2)cc1NC(=O)c1ccc(O)cc1`: 31.6 µM (active).
Same read-out and setting: next, `O=C1c2cccnc2C(=O)N1Cc1cccs1`: “inactive”; `O=C(c1cc(-c2cccc(O)c2)on1)N1CCc2ccccc2C1`: “inactive”; `COc1cccc(N(C(=O)c2ccn[nH]2)C2(C(=O)Nc3c(C)cccc3C)CCCCC2)c1`: “inactive”.
For `CCCCn1c(SCC(=O)NCC2CCCO2)nc2ccc(N3CCOCC3)cc2c1=O` (stereo not drawn), the Potency is 31.6 µM (active).
Same read-out and setting: to `CCCc1nc2ccccc2c(=O)n1NC(=O)c1c(O)c2ccccc2[nH]c1=O` belongs “inactive”.
`O=C(Nc1ccccc1F)C1C2C=CC3(O2)C1C(=O)N(c1cccnc1)C3C(=O)NC1CCCCC1` (stereo not drawn): the Potency result is “inactive”.
The same measure, in the same setting: to `Nc1ncnc2c1ncn2C1CC(O)C(CO)O1` (stereo not drawn) belongs “inactive”; to `CC(c1cccnc1)N(CCN(C)C)C(=O)Nc1ccc(Cl)c(Cl)c1` (stereo not drawn), “inactive”.
On to `Clc1ccc(CSc2nnc([C@@H]3CCCN3)o2)cc1`, for which the Potency entry was “inactive”.
Still for that read-out and setting: next, `CCOC(=O)N1CCN(Cc2nc3c(c(=O)n(C)c(=O)n3C)n2Cc2ccccc2)CC1`: “inactive”; `CCC1=C(OC(=O)N(CC)CC)N2C(=O)OC(=NCC3CC3)[C@]2(C)[C@H]2C1=CC[C@H]1C(=O)N(CC(=O)OC)C(=O)[C@H]12`: “inactive”.
The same measure, in the same setting: to `O=C1c2oc3ccccc3c(=O)c2C(c2cccc(O)c2)N1c1ccccn1` (stereo not drawn) belongs “inactive”; to `CCCn1c(=O)c2[nH]c(C3CCCC3)nc2n(CCC)c1=O`, “inactive”.
Take `CNc1cc(-c2c(C)noc2C)ncn1`: the Potency result is “inactive”.
The same measure, in the same setting: next, `Cc1ccc2c(c1)c1ncnc(N3CCc4ccccc4C3)c1n2C`: 31.6 µM (active).
The same measure, in the same setting: next, `O=C(O)C1=CCCN(CCON=C(c2ccccc2)c2ccccc2)C1`: “inactive”; `Fc1cccc(/C=N\N=C/c2cccc(F)c2)c1`: “inactive”.
The same measure, in the same setting: to `CC(C)C1N=C2c3ccccc3N=C(SCC(=O)c3ccc(O)c(O)c3)N2C1=O` (stereo not drawn) belongs “inactive”; to `O=C(C1CCN(S(=O)(=O)Cc2ccccc2)CC1)N1CCCc2ccccc21`, “inactive”; to `Cc1ccc(S(=O)(=O)NCC(=O)N(CC(=O)NC2CCCCC2)Cc2ccco2)cc1`, “inactive”.
As to `CC(C)=CCC/C(C)=C/CO/N=C1/C[C@@H](O)[C@@H](O)[C@@H]2[C@@H]3C(=O)N(C(C)(C)C)C(=O)[C@H]3CC[C@H]12`, the activity change, negative = inhibition was 0.507% [at 11.4 µM] (inactive).
Take `CC(C)[C@@H](OCc1ccccc1)[C@H](C)/C=N\OC[C@@H](C)[C@H](OCc1ccccc1)C(C)C`: the activity change, negative = inhibition was 2.53% [at 11.4 µM] (inactive).
The same measure, in the same setting: next, `COc1cccc([C@H]2Oc3ccc(OC)cc3/C(=N\OCC[C@@H]3C=C[C@H](OC(C)=O)[C@H](COC(C)=O)O3)[C@@H]2O)c1`: -5.53% [at 11.4 µM] (inactive); `COc1ccc(Br)c2c1C[C@H](C(=O)O)CC2`: 7.09% [at 11.4 µM] (inactive).
Regarding `Cc1ccc(C(=O)N2CCCCCC2)cc1Br`, the Potency entry was “inactive”.
On the same count and under the same terms, to `CN1C(=O)c2ccc(NC(=O)c3c(F)c(F)c(F)c(F)c3F)cc2C1=O` belongs 12.6 µM (active); to `Cc1cc(Nc2cccc(F)c2)n2ncnc2n1`, “inactive”.
Still for that read-out and setting: next, `COC(=O)c1ccc2c(c1)S(=O)(=O)NC(=NCCCN1CCOCC1)S2`: “inactive”.
The same measure, in the same setting: next, `Cc1nc2ccc(NC(=O)N3CCC(c4ccccc4)C3)cc2nc1C` (stereo not drawn): 25.1 µM (active).
Take `CCOc1ccc(C2C(C(=O)NC)=C(C)Nc3nc4ccccc4n32)cc1OC` (stereo not drawn): the Potency result was “inactive”.
For `Cn1cccc1C(=O)NC(=O)COC(=O)Cc1coc2ccc3ccccc3c12`, the Potency is 31.6 µM (active).
The same measure, in the same setting: next, `COc1ccc(-c2nnc(SCC(=O)c3cccs3)o2)c(OC)c1`: “inactive”; `O=C(NCc1ccc(Cl)cc1)c1cc2c(nc3sccn32)s1`: 20 µM (active); `Cc1ccccc1C(=O)O`: “inactive”.
Still for that read-out and setting: next, `COC(=O)C1C(=O)CC(C)(O)C(C(=O)OC)C1c1ccc2c(c1)OCO2` (stereo not drawn): “inactive”; `CCC(=O)N(Cc1cc2cc(OC)ccc2[nH]c1=O)c1ccccc1C`: 25.1 µM (active).
Still for that read-out and setting: next, `COc1ccc(-c2c3c(=O)n(C)c(=O)n(C)c3cn2-c2cccc(OC)c2)cc1`: “inactive”; `CCOC(=O)c1nc(N)sc1C(=O)OCC`: “inactive”.
Turning to `O=c1[nH][nH]c(=O)c2cc(N3CCCC3)ccc12`, the Potency was 31.6 µM (active).
On to `COc1ccc(N(Cc2cc3cc(OC)ccc3[nH]c2=O)S(C)(=O)=O)cc1`, for which the Potency entry is “inactive”.
The same measure, in the same setting: to `CCOC(=O)c1ccc(N2C(=O)CC(N3CC(C)OC(C)C3)C2=O)cc1` (stereo not drawn) belongs “inactive”.
For the molecule `CCOC(=O)C1=C(C)NC(=O)N(C(C)=O)C1c1ccc(Cl)cc1` (stereo not drawn), the Potency entry is “inactive”.
On the same count and under the same terms, next, `Cc1cccn2c(=O)c3cc(C(=O)NCc4ccccn4)n(C)c3nc12`: 3.16 µM (active); `O=C(c1cc(C(F)(F)F)cc(C(F)(F)F)c1)N1CCC2(CC1)CN(c1ccncc1)C2`: “inactive”; `CN(C)C(=O)/N=N\C(=O)N(C)C`: “inactive”.
In the case of `C=C(C)Cn1c(SCC(=O)NCc2ccco2)nc2sc3c(c2c1=O)CCC3`, the Potency entry is “inactive”.
The same measure, in the same setting: next, `Cc1nc2cnc(N3CCNCC3)nc2n(Cc2ccc(F)cc2)c1=O`: 25.1 µM (active); `c1nnc2c3c4c(sc3ncn12)CCC4`: “inactive”.
On to `COc1cccc(Cn2c(=O)c(CCc3ccccc3)nc3cnc(N(C)C)nc32)c1`, for which the Potency was 25.1 µM (active).
Turning to `O=C1Nc2ccccc2C12Nc1ccccc1S2` (stereo not drawn), the Potency result is “inactive”.
Turning to `CN1CCN(Cc2c(O)ccc3c2oc(=O)c2ccccc23)CC1`, the Potency entry was “inactive”.
In the case of `CCCCN(CC)CCCNC(=O)CS(=O)(=O)Cc1nc(-c2cccc(OC)c2)oc1C`, the Potency entry is “inactive”.
On the same count and under the same terms, to `COc1ccc(OC)c(CNC(=O)CCc2nc(-c3cccs3)no2)c1` belongs “inactive”; to `Cc1ccc(C(=O)Nc2nnc(-c3cccs3)s2)cc1C`, 25.1 µM (active); to `Cc1c(S(=O)(=O)O)oc2c1C(=O)C(=O)c1c-2ccc2c1CCCC2(C)C`, 10 µM (active).
Still for that read-out and setting: next, `COc1ccc2[nH]cc(CCNc3cc(-c4ccccc4CN(C)C)ncn3)c2c1`: “inactive”; `COc1cccc(Cn2c(=O)c(C)nc3cnc(Oc4ccccc4)nc32)c1`: “inactive”.
As for `COc1ccc(OC)c([C@H](O)CNC(=O)CN)c1`, the activity change, negative = inhibition is 0.323% [at 25.6 µM] (inactive).
Take `O=C(Cn1nnc(-c2ccccc2)n1)NCc1ccc2c(c1)OCO2`: the Potency result is “inactive”.
Turning to `COc1ccccc1CNc1ncnc2ccc(-c3ccc4c(c3)OCO4)cc12`, the Potency is 31.6 µM (active).
In the case of `Cn1c(=O)n(CCc2ccccc2)c(=O)c2c1nc1n2CCCN1c1ccccc1`, the Potency result is “inactive”.
The same measure, in the same setting: next, `CC1OC(OCC2OC(Oc3c(-c4ccc(O)c(O)c4)oc4cc(O)cc(O)c4c3=O)C(O)C(O)C2O)[C@@H](O)C(O)C1O` (stereo partly drawn): “inactive”; `CCCOc1ccccc1C1CC(=O)Nc2cc3c(cc21)OCO3` (stereo not drawn): “inactive”; `Cc1c2cn[nH]c(=O)c2c(C)n1Cc1ccc(F)cc1`: “inactive”.
Still for that read-out and setting: next, `Cc1c(CN2CCC(C)CC2)c(=O)n(-c2ccccc2)n1C`: “inactive”.
`CCCS(=O)(=O)N1CCN(C(=O)c2cccs2)CC1`: the Potency result is “inactive”.
For the molecule `COc1ccc(C2N=C(N)N=C(N)N2c2ccccc2)cc1OC` (stereo not drawn), the Potency entry was “inactive”.
Still for that read-out and setting: next, `Cc1ccc2[nH]c(=O)c(COC(=O)c3ccccn3)cc2c1`: “inactive”; `c1ccc(Nc2nc(-c3ccncc3)cs2)nc1`: “inactive”; `Cc1cc(Nc2ccc(Br)cc2F)n2ncnc2n1`: “inactive”.
The same measure, in the same setting: next, `Cc1cc(N2CCCCC2)nc2ccc(Cc3ccc4nc(N5CCCCC5)cc(C)c4c3)cc12`: 3.16 µM (active); `CCOc1ccc(N2C(=O)CC(N(O)c3ccccc3)C2=O)cc1` (stereo not drawn): “inactive”; `O=C(Nc1cccc(OCC(=O)N2CCOCC2)c1)C1CCCCC1`: “inactive”.
Still for that read-out and setting: to `COc1ccc(Oc2ncc3nc(-c4ccc(F)cc4)c(=O)n(C)c3n2)cc1` belongs 31.6 µM (active).
As for `O=C(Nc1cccc(F)c1)N1CC2(CCN(C(=O)c3cnccn3)CC2)C1`, the Potency result was “inactive”.
For the molecule `COc1cccc(N(CC(=O)Nc2cccc(N(C)S(C)(=O)=O)c2)S(C)(=O)=O)c1`, the Potency result is “inactive”.
On to `C[C@H]1CC[C@H](C(=O)O)N[C@@H]1c1ccc(C#Cc2ccccc2)cc1`, for which the activity change, negative = inhibition is -1.28% [at 11.4 µM] (inactive).
Consider `CC(C)(C)c1ccc(OC2C=CC(C#Cc3ccccc3)OC2CO)cc1` (stereo not drawn), for which the activity change, negative = inhibition is -6.55% [at 11.4 µM] (inactive).
As for `CCn1c(COc2cccc(OC)c2)nnc1SCC(=O)N1CCOCC1`, the Potency entry was “inactive”.
In the case of `CCOC(=O)c1nnn(-c2nonc2OC)c1-c1ccccc1`, the Potency result was “inactive”.
As to `COCC(=O)Nc1nnc(COc2ccccc2)s1`, the Potency result is “inactive”.
As to `Cn1c(=O)c(-c2ccccc2)nc2cnc(N3CCNCC3)nc21`, the Potency was 25.1 µM (active).
For `O=C(CSc1nnc(-c2ccccn2)n1-c1ccccc1)Nc1ccc2c(c1)OCO2`, the Potency result was “inactive”.
Take `CC(C)Cn1c(CCC(=O)O)ccc1-c1cccs1`: the Potency was 31.6 µM (active).
